# Source: PubChem BioAssay (NCI)
# The panel holds about 83,000 compounds, 20% with a hit somewhere; the sample as a whole holds those more often.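 Values shown are percent growth following 48 h exposure of cells in 96-well plates to a single concentration of compound; below 10 was considered active.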 Unmarked numbers belong to inactive results. Active and inactive are the calls of the source.
# What was measured:
# Assay in all cases: NCI-60 one-dose screen, 48 h (100 = growth as untreated, 0 = no growth, -100 = all killed)
# Conditions in all cases: 10 µM unless noted
# HCT-15 colon = tested on: HCT-15 colon
# SNB-75 CNS = tested on: SNB-75 CNS
# SNB-19 CNS = tested on: SNB-19 CNS
# U251 CNS = tested on: U251 CNS
# PC-3 prostate = tested on: PC-3 prostate
# SK-MEL-5 melanoma = tested on: SK-MEL-5 melanoma
# UACC-62 melanoma = tested on: UACC-62 melanoma
# LOX IMVI melanoma = tested on: LOX IMVI melanoma
# SK-MEL-28 melanoma = tested on: SK-MEL-28 melanoma
# HT29 colon = tested on: HT29 colon
SMILES,growth (HCT-15 colon),growth (SNB-75 CNS),growth (SNB-19 CNS),growth (U251 CNS),growth (PC-3 prostate),growth (SK-MEL-5 melanoma),growth (UACC-62 melanoma),growth (LOX IMVI melanoma),growth (SK-MEL-28 melanoma),growth (HT29 colon)
CSc1nc(Cl)cc(N2CC2)n1,100%,110%,108%,110%,92.5%,105%,97.9%,111%,121%,–
C1CCC([PH+](C2CCCCC2)C2CCCCC2[PH+](C2CCCCC2)C2CCCCC2)CC1.[Au].[CH-]1CCCCC1CC1CCCC[N-]1 (stereo not given),-36.9% (active),–,-89% (active),-78.1% (active),-22.2% (active),-99.8% (active),-71% (active),-97.2% (active),-70.5% (active),1.89% (active)
CC(C)[C@@H]1NC(=O)[C@]2(C)CSC(=N2)c2csc(n2)CNC(=O)C[C@@H](/C=C/CCS)OC1=O,58.6%,29.1%,22.3%,-62.1% (active),17%,-81.2% (active),-42.2% (active),-93.1% (active),5.48% (active),–
C=CCCCCCCCCC(=O)[O-].C=CCCCCCCCCC(=O)[O-].[Zn+2],101%,103%,–,89%,85.7%,113%,99.4%,90.5%,104%,105%
Fc1ccc(N2COOC3(OOC2)C2CC4CC(C2)CC3C4)cc1,88.6%,–,95.5%,97.1%,90.4%,101%,76.5%,-82.2% (active),100%,102%
CCCCC1(CCC)C(=O)NC(=S)NC1=O,93.7%,77.5%,–,95.9%,80.4%,104%,104%,103%,108%,105%
CC1=C(O)[C@@](C)(CCCCC[C@H](C)CCCCc2ccc(O)cc2)OOC1=O,98.3%,–,101%,92.8%,75.4%,102%,79.2%,69.8%,114%,105%
CCN(CC)c1ccc2c(c1)OC(N)=C(C#N)C2c1cc(OC)c2c(c1)OCO2 (stereo not given),16.1%,–,40.1%,12.5%,30.9%,-29.6% (active),31.8%,23.2%,72.2%,-9.44% (active)
O=C(N/N=C\c1ccc(N(CCCl)CCCl)cc1Cl)c1cccnc1,79.9%,86.6%,89%,65.2%,92.9%,72.6%,-40.4% (active),87.1%,98.5%,–
COc1ccc(NC([Se])=NC23CC4CC(CC(C4)C2)C3)cc1,9.68% (active),–,15.7%,-31% (active),7.99% (active),-85.5% (active),-24.3% (active),3.59% (active),13.2%,5.56% (active)
